Screening results deposited in PubChem by The Scripps Research Institute Molecular Screening Center.
GPR151 ag = activators of human GPR151, primary screen, cell-based, PathHunter beta-arrestin, luminescence | activation, % at 11.2 µM | 1% of 650,000 active | G-protein coupled receptor 151 (Homo sapiens), Q8TDV0 | PathHunter beta-arrestin GPR151 cells; in the data active = activation above about 4.9%;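 also: 0% = median of compound wells and 100% = cells with positive control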
Target sequence (Q8TDV0 whole entry, looked up): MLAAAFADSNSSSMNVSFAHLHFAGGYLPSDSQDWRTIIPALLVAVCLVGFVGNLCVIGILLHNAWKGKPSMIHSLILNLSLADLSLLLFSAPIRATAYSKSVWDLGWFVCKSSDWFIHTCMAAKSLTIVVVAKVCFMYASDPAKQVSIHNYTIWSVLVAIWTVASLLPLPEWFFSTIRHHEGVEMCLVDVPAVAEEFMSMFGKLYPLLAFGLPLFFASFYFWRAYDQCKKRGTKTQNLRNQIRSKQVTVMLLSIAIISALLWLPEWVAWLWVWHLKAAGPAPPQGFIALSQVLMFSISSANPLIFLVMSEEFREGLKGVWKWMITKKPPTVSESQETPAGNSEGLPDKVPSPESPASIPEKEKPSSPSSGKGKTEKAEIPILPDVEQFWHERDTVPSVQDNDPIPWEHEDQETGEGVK
MITF primary = MITF inhibitors, primary screen, biochemical, AlphaScreen, human. Microphthalmia-associated transcription factor (Homo sapiens), O75030. AlphaScreen MITF homodimerization, bead proximity signal. inhibition, % at 2.6 µM. 0.91% of 650,000 active. AID 1259374, 2018; in the data active = inhibition above about 50%;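 also: 0% = vehicle wells with protein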
FBW7 act = FBW7 E3 ligase activators, primary screen, biochemical, AlphaScreen, human; F-box/WD repeat-containing protein 7 (Homo sapiens), Q969H0; AlphaScreen FBW7–phospho-cyclin E peptide binding, activator screen; normalized activity (activation), % at 26.1 µM; 0.13% of 650,000 active; AID 1259310, 2017; in the data active = normalized activity above about 1.9%;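 also: purified mutant Fbw7 with reduced substrate affinity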
TEAD-YAP inh = TEAD-YAP interaction inhibition, primary screen, TEAD-YAP interaction inhibitor project, luminescence, HEK-TIYL cells; TEAD-Gal4/YAP UAS-luciferase luminescence; inhibition, % at 9.12 µM; 1.4% of 640,000 active; AID 1259422, 2018; in the data active = inhibition above about 32%;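 also: 0% = median of test compound wells and 100% = reference inhibitor wells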
GPR151 confirm = GPR151 activators, triplicate retest, confirmation, cell-based, PathHunter beta-arrestin, luminescence; AID 1508609, 2020; shares compounds with GPR151 ag; 6,700 tested, under 10 active; GPR151 PathHunter beta-arrestin cells, 90 min; % of EA-reagent control over plate median; activation, % at 11.2 µM;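 active = mean percent activation across replicates above the confirmation screen cutoff of 4.91%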
GPR119 counter = GPR119 activators in beta-arrestin cells, counter-screen for GPR151 activator project, cell-based, PathHunter beta-arrestin, luminescence, triplicate; shares compounds with GPR151 ag; 90 min; 0 = compound-well median, 100 = enzyme-acceptor control; activation, % at 11.2 µM; 0.3% of 6,700 active; AID 1508611, 2020;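 active = mean percent activation in the counterscreen above 29.09%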;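 also: counterscreen on off-target GPR119 to flag nonselective hits from the GPR151 activator screen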
* marks the source's active call; other numbers are inactive results; x = no result shown. Sampled rows, rich in hits. Any-hit rate of the full collection: about 3.5%.

SMILES	GPR151 ag	MITF primary	FBW7 act	TEAD-YAP inh	GPR151 confirm	GPR119 counter
Cc1ccc(C(=O)Nc2ccc(F)c([N+](=O)[O-])c2)o1	5.4*	17	0	3	0	-7
Cc1ccc(Oc2ccc(N3C(=O)c4ccc(Oc5cccc([N+](=O)[O-])c5)cc4C3=O)cc2)cc1	-1	-4	0	-10	x	x
CCCOc1cccc(C(=O)Nc2ccc(NC(=O)c3cccc(C)c3)cc2)c1	-1	5	0	5	x	x
COc1cccc(C2(CC(=O)N3CCN(C)C(C)C3)CC(=O)N(CCN(C)C)C2=O)c1 (centres undefined)	1	6	0	5	x	x
O=C(OCc1ccc(Br)cc1)c1ccc(N2CCCC2=O)cc1	7.3*	3	0	4	1	14
O=C1NN(c2ccc(F)c(Cl)c2)C(=O)/C1=C\c1cccc(I)c1	5.2*	7	0	8	0	9
Cc1cc(C)cc(N=C2NC(=O)/C(=C/c3ccc(OCc4ccc(Br)cc4)cc3)S2)c1	5.7*	-2	0	2	0	11
Cc1ccccc1OCC(=O)Nc1ccc(Cl)cc1	-1	10	0	-42	x	x
Cn1c(=O)cc(N2CCCCC2)n(Cc2cccc(C(F)(F)F)c2)c1=O	1	2	0	-9	x	x
CC(Oc1ccccc1)C(=O)Nc1ccccc1O (centres undefined)	5.3*	12	0	-8	0	10
CC(=O)c1cccc(-c2nccc(NC3CC3)n2)c1	-2	-3	0	-29	x	x
c1cncc(-c2noc(CCC3CCCC3)n2)c1	7.7*	-12	0	-5	1	3
Cc1ccccc1NC(=O)C1CCC(C)(C(=O)O)C1(C)C (centres undefined)	5.1*	2	0	-4	-1	-10
CC(C)C1Nc2c(C(=O)O)cccc2C2C=CCC21 (centres undefined)	-1	17	0	1	x	x
O=C(O)CSc1nc2ccccc2n1CCOc1ccccc1	6.4*	-2	0	5	0	3
CCOc1ccc(/C(O)=C2/C(=O)C(=O)N(Cc3cccnc3)C2c2cccc(Oc3ccccc3)c2)cc1 (centres undefined)	0	14	0	16	x	x
NC(=O)c1cccc(-c2cnn3c(N4CCCCC4CCO)ccnc23)c1 (centres undefined)	1	-15	-1	-28	x	x
COCCOC(=O)C1=C(N)Oc2c(oc(CO)cc2=O)C1c1c(F)cccc1Cl (centres undefined)	5.7*	-15	0	13	0	9
N#Cc1ccccc1OCC(=O)N1CCOCC1	5.5*	9	0	5	0	2
CCOC(=O)C(C)NC(=O)CCc1nnc2ccc(N3CCC(C)CC3)nn12 (centres undefined)	5.4*	4	0	3	0	-3
O=C(C1CCOC1)N1CCC(c2[nH]ncc2Cc2ccccc2)CC1 (centres undefined)	0	3	0	-5	x	x
COc1ccc(CN(C)CCN(C)C)c(OC)c1C	6.6*	9	0	4	1	0
CN(CCc1ccccc1)C1CCCN(Cc2ccccn2)C1 (centres undefined)	0	11	0	8	x	x
CC1CCCN(S(=O)(=O)c2ccc([N+](=O)[O-])cc2)C1 (centres undefined)	5.7*	4	0	-4	1	2
O=C(N/N=C/c1ccc(F)cc1)C(=O)Nc1cccc(Cl)c1	5.0*	10	0	1	1	12
SMILES	GPR151 ag	MITF primary	FBW7 act	TEAD-YAP inh	GPR151 confirm	GPR119 counter
CN(C)CCCN1C(=O)C(O)=C(C(=O)c2ccco2)C1c1cccnc1 (centres undefined)	1	2	0	11	x	x
CCOc1ccccc1C1NC(=O)NC(C)=C1C(=O)OCc1ccc2c(c1)OCO2 (centres undefined)	-1	19	0	7	x	x
COc1ccc(CNc2ccc3ncc(-c4cccc(NC(C)=O)c4)n3n2)cc1	-1	21	1	8	x	x
Cc1ccc2c(c1)C(C)CC(C)(C)N2C(=O)CSc1ncccn1 (centres undefined)	-1	18	0	-21	x	x
Cc1ccc(-c2cc(C(=O)N3CCOCC3)c3ccccc3n2)cc1	-1	-6	0	-10	x	x
Cc1cc(Br)ccc1OCC(=O)Nc1ccc(C(N)=O)cc1	0	5	0	-2	x	x
c1ccc(CNc2nc(Nc3cnccn3)nc3c2ncn3-c2ccsc2)cc1	-1	-4	0	14	x	x
CN1CCN(CCCOc2ncc(Nc3ncc(-c4ccc(C(F)(F)F)c(F)c4)nc3C(N)=O)cn2)CC1	6.9*	x	x	x	1	7
COC(=O)c1ccc(C2C(C(=O)OCc3ccc(OC)cc3)=C(C)NC3=C2C(=O)CC(C)(C)C3)cc1 (centres undefined)	5.2*	23	0	5	1	-10
COc1ccc(C2=CC(c3ccc(C)cc3)n3ncnc3N2)cc1OC (centres undefined)	1	3	0	-68	x	x
COC(=O)CN1C(=O)S/C(=C\c2cc(Br)c(OC)c(OC)c2)C1=O	14*	9	0	-1	1	3
CCCCCCCC1=NN2C(=N)/C(=C/c3ccc(-c4ccccc4[N+](=O)[O-])o3)C(=O)N=C2S1	5.6*	5	1	-1	0	8
CCOC(=O)c1cc(CC)sc1NC(=O)c1cc([N+](=O)[O-])ccc1N1CCCCCC1	0	18	0	-2	x	x
NS(=O)(=O)c1ccc(CCNC(=O)CCCn2c(SCC(=O)OCc3ccccc3)nc3ccsc3c2=O)cc1	1	3	0	-12	x	x
COc1ccc(N2CCN(CCCNC(=O)c3oc(=O)c4ccccc4c3-c3ccc(C)cc3)CC2)cc1	0	11	0	-3	x	x
Nc1cccc(-c2cccc(C(=O)NC3CCN(Cc4ccccc4)CC3)n2)c1	5.3*	15	0	-2	1	-5
NC(=O)c1cccc2nc3ccccc3nc12	8.8*	1	0	4	0	-8
O=C(NC1CC1)c1ccnc(Nc2cnccn2)c1	0	13	0	4	x	x
O=C(NC1CCCCC1)C1CCN(C(=O)Nc2ccc(F)cc2)CC1	-1	12	0	1	x	x
C#CCn1c(=NC(=O)CN2C(=O)CCC2=O)sc2c(C)cc(C)cc21	7.2*	3	0	-3	0	0
O=C1NC(=S)N(c2ccc(Cl)cc2)C(=O)/C1=C\c1ccoc1	-2	34	0	10	x	x
N#CC1=C(N)OC(c2ccccc2)=C(n2cnc([N+](=O)[O-])c2)C1c1cccnc1 (centres undefined)	8.2*	-5	0	2	-1	-4
COc1cccc(CN2CCN(C(=O)CCC3(C)CCC(=O)N3)CC2=O)c1 (centres undefined)	7.8*	-4	0	0	0	19
